A short description of assay [1]: qHTS assay to identify aromatase inhibitors - cell viability counter screen (AID 743084).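 Further: cells stimulated with testosterone during compound exposure; nearly all actives have a fitted effect of over 55% in size.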 In general terms: In qHTS, concentration-response curves come from the screen itself.
The target of assay [2] is Aryl hydrocarbon receptor (Homo sapiens) (UniProt P35869). Description: qHTS assay to identify small molecule that activate the aryl hydrocarbon receptor (AhR) signaling pathway (AID 743085). Further: nearly all actives have a fitted effect of over 15% in size. Further: potency means the concentration at half of the fitted maximal effect.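 On activation: HG2L7.5c1 human HepG2 liver cells with stably integrated DRE-driven firefly reporter; series mostly up to about 70 µM.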 The gist of the method:
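Luminescence (ONE-Glo) from a dioxin-responsive-element luciferase reporter in HG2L7.5c1 HepG2 cells after 24 hr compound exposure at 37C; viability measured by CellTiter-Fluor fluorescence beforehand.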

Assay [3] in a line: qHTS assay to identify small molecule that activate the aryl hydrocarbon receptor (AhR) signaling pathway - cell viability counter screen (AID 743086).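 Further: HepG2 liver cells carrying the AhR DRE luciferase reporter; series mostly up to about 70 µM; nearly all actives have a fitted effect of over 45% in size.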 The gist of the method:
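HepG2-AhR-luc (HG2L7.5c1) cells, 4000/well, were preincubated 5 h at 37C, exposed to compound in qHTS format for 24 hr at 37C, then given CellTiter-Fluor for 30 min; viability was read as fluorescence in the reporter wells.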

The target of assay [4] is Peroxisome proliferator-activated receptor gamma (Homo sapiens) (UniProt P37231). As to the kind of experiment: qHTS assay to identify small molecule agonists of the peroxisome proliferator-activated receptor gamma (PPARg) signaling pathway (AID 743094; active means well fitted activation curve with a large enough effect in the signal ratio in the repeat runs, not every such curve was filed as active; the % refers to the signal ratio). The gist of the method:
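Agonism was assessed in a beta-lactamase reporter system, HEK293H cells with a stably integrated UAS-bla construct under PPARg control; the 17 h treatment at 37C preceded a 1 h room-temperature FRET substrate read.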

A short description of assay [5]: qHTS assay to identify small molecule antagonists of the peroxisome proliferator-activated receptor gamma (PPARg) signaling pathway - cell viability counter screen (AID 743194). Further: nearly all actives have a fitted effect of over 55% in size. Further: potency means the concentration at half of the fitted maximal effect. The gist of the method: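 PPARg-UAS-bla HEK293H cells were plated, rested 5 h at 37 C, then treated with compounds plus rosiglitazone (50 nM final) for 17 h at 37 C; viability was then read by CellTiter-Glo luminescence after 30 min at room temperature.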

The nature of assay [6]: qHTS assay for small molecule agonists of the antioxidant response element (ARE) signaling pathway (AID 743202; active means well fitted activation curve with a large enough effect in the signal ratio in the repeat runs, not every such curve was filed as active; the % refers to the signal ratio; further: potency means the concentration at half of the fitted maximal effect). The gist of the method:
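Steps: seed ARE-bla HepG2 cells (2,000/well); incubate 5 h at 37 C; add compounds by pin tool; incubate 16 h at 37 C; add FRET substrate; read fluorescence after 2 h at RT.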

A short description of assay [7]: qHTS assay for small molecule agonists of the antioxidant response element (ARE) signaling pathway - cell viability counter screen (AID 743203; calls by dose curve; further: nearly all actives have a fitted effect of over 55% in size). The gist of the method:
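ATP content via CellTiter-Glo luminescence served as the viability measure. Cells: ARE-bla HepG2, 2,000 per well. Exposure: 16 hrs, 37C/5% CO2.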

Assay [8] can be described thus: qHTS assay for small molecule activators of the heat shock response signaling pathway - cell viability counter screen (AID 743209). Further: nearly all actives have a fitted effect of over 50% in size. The gist of the method:
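Compounds dissolved in DMSO were added to overnight-plated HSE-bla HeLa cells and left 5 h at 37 C. Cell viability was quantified by luminescence using CellTiter-Glo.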

The nature of assay [9]: qHTS assay for small molecule activators of the heat shock response signaling pathway (AID 743210; active means well fitted activation curve with a large enough effect in the signal ratio in the repeat runs, with a control signal flat, not every such curve was filed as active; the % refers to the signal ratio;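 further: HeLa cells with beta-lactamase reporter driven by heat shock elements; series mostly up to about 63 µM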). The gist of the method: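 Activation of heat shock element-controlled beta-lactamase expression is measured in HeLa cells by LiveBLAzer FRET fluorescence, with compound exposure lasting 5 h at 37 C and substrate loading 2.5 h at room temperature.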
For assay [10], the target named is Peroxisome proliferator-activated receptor gamma (Homo sapiens) (UniProt P37231). As to the kind of experiment: qHTS assay to identify small molecule antagonists of the peroxisome proliferator-activated receptor gamma (PPARg) signaling pathway (AID 743191; calls by dose curve; further: potency means the concentration at half of the fitted maximal effect; nearly all actives have a fitted effect of over 30% in size). The gist of the method: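 GeneBLAzer PPARg UAS-bla HEK293H cells carrying a UAS-driven beta-lactamase reporter were plated at 3000 cells/well, preincubated 5 h at 37C, then given compound for 17 h at 37C; LiveBLAzer B/G FRET substrate was read after 1 h at room temperature.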

Inconclusive results are not listed. A number with no mark means an inactive call. Activity calls are given as the source filed them. Unless noted, the call rests on the fitted dose curve; in most records, active means well fitted curve in the direction sought with a large enough effect in the repeat runs; inconclusive means weak or mixed curves; inactive means no such curve, though single readings can be large; an effect the other way counts as inactive or inconclusive.

Chain of Aryl hydrocarbon receptor (Homo sapiens) (P35869 whole entry, looked up): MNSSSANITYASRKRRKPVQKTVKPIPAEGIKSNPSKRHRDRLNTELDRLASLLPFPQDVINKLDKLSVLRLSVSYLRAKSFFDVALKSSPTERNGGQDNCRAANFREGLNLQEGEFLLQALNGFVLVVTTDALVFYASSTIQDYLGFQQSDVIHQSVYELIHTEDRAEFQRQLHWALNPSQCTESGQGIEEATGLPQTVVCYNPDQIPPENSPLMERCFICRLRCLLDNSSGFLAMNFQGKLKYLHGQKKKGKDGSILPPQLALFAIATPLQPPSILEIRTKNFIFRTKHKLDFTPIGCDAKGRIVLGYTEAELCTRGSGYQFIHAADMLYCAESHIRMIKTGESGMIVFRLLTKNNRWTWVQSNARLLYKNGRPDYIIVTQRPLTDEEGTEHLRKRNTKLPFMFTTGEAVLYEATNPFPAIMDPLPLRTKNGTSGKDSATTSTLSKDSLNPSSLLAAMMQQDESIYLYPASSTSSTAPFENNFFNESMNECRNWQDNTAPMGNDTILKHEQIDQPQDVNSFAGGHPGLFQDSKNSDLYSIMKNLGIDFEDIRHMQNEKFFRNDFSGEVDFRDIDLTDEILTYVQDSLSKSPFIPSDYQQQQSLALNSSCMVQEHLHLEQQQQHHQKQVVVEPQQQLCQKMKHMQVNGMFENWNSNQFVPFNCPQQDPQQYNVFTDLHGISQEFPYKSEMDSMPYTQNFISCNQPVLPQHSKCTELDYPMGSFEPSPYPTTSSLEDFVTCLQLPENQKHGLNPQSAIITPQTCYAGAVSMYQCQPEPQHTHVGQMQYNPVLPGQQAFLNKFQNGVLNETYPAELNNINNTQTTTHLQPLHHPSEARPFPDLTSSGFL
Chain of Peroxisome proliferator-activated receptor gamma (Homo sapiens) (P37231 whole entry, looked up): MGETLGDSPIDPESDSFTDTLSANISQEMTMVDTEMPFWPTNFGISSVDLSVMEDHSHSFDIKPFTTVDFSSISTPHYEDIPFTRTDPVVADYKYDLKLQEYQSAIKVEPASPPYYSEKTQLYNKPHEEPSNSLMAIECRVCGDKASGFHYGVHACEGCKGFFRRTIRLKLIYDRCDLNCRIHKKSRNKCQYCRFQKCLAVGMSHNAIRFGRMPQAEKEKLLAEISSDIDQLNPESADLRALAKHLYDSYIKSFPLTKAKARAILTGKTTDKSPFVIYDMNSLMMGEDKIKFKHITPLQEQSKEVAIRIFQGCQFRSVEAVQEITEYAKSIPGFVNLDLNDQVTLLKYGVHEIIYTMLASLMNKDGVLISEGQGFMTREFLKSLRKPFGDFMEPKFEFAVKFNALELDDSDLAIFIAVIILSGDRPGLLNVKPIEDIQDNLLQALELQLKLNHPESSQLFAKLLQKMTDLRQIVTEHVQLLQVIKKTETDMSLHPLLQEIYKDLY

As to `CC[C@@H]([C@H](C)O)n1ncn(-c2ccc(N3CCN(c4ccc(OC[C@@H]5CO[C@@](Cn6cncn6)(c6ccc(F)cc6F)C5)cc4)CC3)cc2)c1=O`, the Potency entry in [1], in assay [2], in [3], in assay [4], in [7] and in assay [8] was “inactive” each time. Moreover, the Potency entry in assay [9] is “inactive”. For the same compound, the results for the Potency in assay [5] and in assay [6] were 29.8 µM (active) and 10.6 µM (active), respectively.
Take `Oc1ccc(Nc2ccccc2)cc1`: the Potency entry in assay [1], in assay [2], in [3], in assay [7], in assay [8] and in assay [9] was “inactive” throughout. The Potency in assay [10] was 19.5 µM (active); in assay [6], 27.3 µM (active).
For `CCN(Cc1cccc(S(=O)(=O)O)c1)c1ccc(C(=C2C=CC(=[N+](CC)Cc3cccc(S(=O)(=O)[O-])c3)C=C2)c2ccccc2)cc1`, the Potency result in assay [1], in assay [2], in assay [3], in assay [4], in assay [5] and in [7] was “inactive” throughout. The Potency entry in [8] and in assay [9] was “inactive” each time. Further, the Potency in assay [6] is 38.3 µM (active).
Turning to `N#C[C@@H]1C[C@@H]2C[C@@H]2N1C(=O)[C@@H](N)C12CC3CC(CC(O)(C3)C1)C2`, the Potency result in assay [1], in assay [2], in [3], in [4], in [5] and in [6] was “inactive” throughout. For the same compound, the Potency entry in assay [7], in assay [8] and in [9] was “inactive” in each case.
Consider `CC(Cl)C(Cl)Cl` (stereo not drawn), for which the Potency entry in [1], in [2], in assay [3], in assay [4], in [5] and in assay [6] was “inactive” throughout. In addition, the Potency entry in [7] and in assay [8] was “inactive” in each case.
As for `CCC(C)(C)C1CCC(O)CC1` (stereo not drawn), the Potency result in [1], in [2], in assay [3], in assay [4], in assay [5] and in [6] was “inactive” throughout. The Potency result in assay [7], in assay [8] and in [9] was “inactive” in each case.
Take `CCCCC(CC)COC(=O)COc1ccc(Cl)cc1C` (stereo not drawn): the Potency result in assay [1], in assay [2], in assay [3], in [4], in [5] and in assay [6] was “inactive” throughout. Besides, the Potency entry in assay [7], in assay [8] and in [9] was “inactive” throughout.
As for `CCCCCCCC/C=C\CCCCCCCC(=O)OC(CO)CO`, the Potency result in assay [1], in [2], in assay [3], in assay [4], in assay [5] and in [7] was “inactive” in each case.
With `CCn1nc(C)c2c1C(=O)NCC(c1ccc(O)cc1)=N2`, the Potency entry in [1], in [3], in assay [4] and in assay [7] was “inactive” each time. Besides, the Potency in [2] is 24.3 µM (active).
Turning to `CCCCN(CCCC)C(=S)SSC(=S)N(CCCC)CCCC`, the Potency result in assay [1], in [2], in assay [3], in assay [5], in assay [7] and in [8] was “inactive” in each case. Moreover, in assay [10], the Potency is 24.3 µM (active).
As for `CNC(=O)N(c1ccccc1)c1ccccc1`, the Potency result in assay [1], in assay [2], in [3], in assay [4], in assay [5] and in [7] was “inactive” in each case. For the same compound, the Potency result in [8] and in [9] was “inactive” in each case.
Regarding `O=C(O)C(Cc1cc(I)c(O)c(I)c1)c1ccccc1` (stereo not drawn), the Potency result in [1], in assay [2], in assay [3], in [5], in assay [6] and in [7] was “inactive” throughout. Also, the Potency result in assay [8] and in [9] was “inactive” throughout. The Potency in assay [10] was 37.6 µM (active).
Take `CCC(=O)Oc1ccc(/C(CC)=C(\CC)c2ccc(OC(=O)CC)cc2)cc1`: the Potency entry in assay [1], in [2], in [3], in assay [4] and in assay [7] was “inactive” each time.
Take `O=C(CCCCCCCCC#CI)Oc1ccccc1`: the Potency entry in assay [1], in assay [2], in [3], in assay [4], in [5] and in [6] was “inactive” each time. In addition, the Potency entry in assay [8] and in assay [9] was “inactive” in each case.
`CC(=O)[C@H]1CC[C@H]2[C@@H]3C=CC4=CC(=O)CC[C@@]4(C)[C@@H]3CC[C@]12C`: the Potency entry in assay [1], in [2], in [3], in assay [4], in assay [5] and in [7] was “inactive” each time. Further, the Potency result in assay [8] and in assay [9] was “inactive” throughout. In [6], the Potency is 13.3 µM (active).
On to `O=C(CS)OCCOC(=O)CS`, for which the Potency entry in assay [1], in assay [2], in assay [3], in [4], in assay [5] and in assay [6] was “inactive” each time. Besides, the Potency entry in assay [7] and in assay [8] was “inactive” each time.
Turning to `CCCCCCCCCCCC(=O)[O][Sn]([CH2]CCC)([CH2]CCC)[O]C(=O)CCCCCCCCCCC`, the Potency entry in assay [1], in [2], in assay [3] and in assay [4] was “inactive” in each case. In addition, the Potency in [6] is 2.11 µM (active).
For the compound `CC(C)(C)C(=O)C(Oc1ccc(Cl)cc1)n1ccnc1` (stereo not drawn), the Potency result in [1], in assay [3], in assay [5], in assay [6], in [7] and in assay [8] was “inactive” in each case. Further, in assay [2], the Potency was 23.7 µM (active).
Take `CC#N`: the Potency entry in assay [1], in [2], in [3], in assay [5], in [6] and in [7] was “inactive” each time. Besides, the Potency result in [8] was “inactive”.
`CCCCCCOC(=O)C(C)C`: the Potency entry in assay [1], in [2], in assay [3], in assay [4], in [5] and in assay [6] was “inactive” each time. The Potency result in assay [8] and in assay [9] was “inactive” in each case.
In the case of `CCC(C(=O)OCCOCCN(CC)CC)c1ccccc1` (stereo not drawn), the Potency entry in assay [1], in assay [2], in assay [3], in assay [4], in assay [5] and in [6] was “inactive” throughout. In addition, the Potency entry in assay [7], in [8] and in assay [9] was “inactive” each time.
Turning to `CN(C)C(=O)Nc1ccc(Oc2ccc(Cl)cc2)cc1`, the Potency result in assay [1], in [2], in assay [3], in assay [4], in assay [5] and in assay [7] was “inactive” in each case. The Potency result in [8] and in [9] was “inactive” throughout. Besides, the Potency in assay [6] was 19.3 µM (active).
`COC(=O)[C@@H]1CC2=CC(=O)CC[C@]2(C)[C@@]23O[C@@H]2C[C@@]2(C)[C@@H](CC[C@@]24CCC(=O)O4)[C@H]13`: the Potency entry in assay [1], in [2], in assay [3], in [4], in [5] and in assay [6] was “inactive” throughout. Moreover, the Potency result in assay [7], in [8] and in [9] was “inactive” throughout.
With `CC(=O)Oc1ccc(C(=C2CCCCC2)c2ccc(OC(C)=O)cc2)cc1`, the Potency entry in assay [1], in assay [2], in [3], in [5], in [7] and in assay [8] was “inactive” in each case. Further, the Potency in assay [6] was 29.8 µM (active).
Regarding `CC(=O)OCC(=O)[C@@]12OC(C)(C)O[C@@H]1C[C@H]1[C@@H]3C[C@H](F)C4=CC(=O)C=C[C@]4(C)[C@@]3(F)[C@@H](O)C[C@@]12C`, the Potency entry in assay [1], in [2], in assay [3], in assay [4], in assay [5] and in [6] was “inactive” in each case. Also, the Potency entry in assay [7], in assay [8] and in assay [9] was “inactive” each time.
For the compound `C=CC(C)=CCC=C(C)C`, the Potency entry in assay [1], in assay [2], in [3], in assay [4], in [5] and in assay [7] was “inactive” throughout. In assay [8], the Potency result was “inactive”.

For the origin of these results see PubChem BioAssay (Tox21).
